Assay [1] can be described thus: NCI Yeast Anticancer Drug Screen. Data for the rad50 strain (AID 155).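 Also: 0% = growth of vehicle-only cultures of the same strain.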 Particulars: S. cerevisiae rad50 strain growth inhibition, hits give high values. The procedure, abridged:
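Genetically altered yeast (DNA repair pathway); compound treatment; growth inhibition vs vehicle ctrl.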

The nature of assay [2]: NCI Yeast Anticancer Drug Screen. Data for the mec2-1 strain (AID 157). Particulars: S. cerevisiae mec2-1 strain, hits give high values. Put shortly:
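Cells of the genetically defined mec2-1 yeast strain are incubated with test compound. Inhibition of growth is calculated against vehicle-treated controls.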

Assay [3] is described as follows: NCI Yeast Anticancer Drug Screen. Data for the sgs1 mgt1 strain (AID 161).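 Also: 0% = growth of cultures given vehicle only.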 Particulars: S. cerevisiae sgs1 mgt1 strain, hits give high values. Put shortly: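 Read-out: growth inhibition vs vehicle controls. Cells: mutant yeast strain deficient in DNA damage repair.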
Assay [4] is described as follows: NCI Yeast Anticancer Drug Screen. Data for the cln2 rad14 strain (AID 165).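 Also: 0% = growth equal to vehicle treated cultures.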 Particulars: S. cerevisiae cln2 rad14 strain, hits give high values. The procedure, abridged: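 The screen exposed genetically defined yeast (cln2 rad14) to test compounds and scored growth inhibition relative to vehicle-treated controls.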
Assay [5] can be described thus: NCI Yeast Anticancer Drug Screen. Data for the bub3 strain (AID 167). Particulars: S. cerevisiae bub3 mutant strain, hits give high values. Put shortly: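 Yeast carrying a defined mutation is treated with each compound, and growth is compared with that of vehicle-exposed cells to give inhibition.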
Assay [6] is described as follows: NCI Yeast Anticancer Drug Screen. Data for the mlh1 rad18 strain (AID 175). Particulars: S. cerevisiae mlh1 rad18 strain growth inhibition, hits give high values. Put shortly: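 Compound-treated yeast growth, normalised to vehicle controls. Strain bears defined DNA repair mutations.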
[7] abbreviates: at 5.0 µM (retest, dose inferred, filed as 0.5).
The mark [8] stands for this setting: at 50.0 µM (retest, dose inferred, filed as 5.0).

The record followed here is PubChem BioAssay (NCI).

Compounds without any hit were thinned out: in the full panel of roughly 79,000, 15% have a hit. Values without a mark were called inactive. Calls of active or inactive are those of the source. Rule as the data show it: active = growth inhibition above about 70%; inactive = the rest.

On to `O=C(Nc1ccc(Cl)cc1Cl)C1C(=O)OC2(CCCCC2)OC1=O`, for which the growth inhibition in assay [1] (setting [7]) is 24%; in assay [1] (setting [8]) it was 96% (active); in assay [1] (at 50.0 µM) it was 84.5% (active); in assay [2] (setting [7]), 38%; in assay [2] (setting [8]) it was 98% (active); in assay [2] (at 50.0 µM), 89.8% (active). Moreover, the growth inhibition in assay [3] (setting [7]) was 30%; in assay [3] (setting [8]), 97% (active); in assay [3] (at 50.0 µM), 55.6%; in assay [4] (setting [7]) it was 37%; in assay [4] (setting [8]), 98% (active); in assay [4] (at 50.0 µM), 62.8%. Moreover, the growth inhibition in assay [5] (setting [7]) is 45%; in assay [5] (setting [8]) it was 98% (active); in assay [5] (at 50.0 µM), 62.3%; in assay [6] (setting [7]) it was 37%; in assay [6] (setting [8]), 97% (active); in assay [6] (at 50.0 µM), 87.2% (active).
As for `CCCCCCCCCCCCCCC[C@@H](O)C[N+](C)(C)CCO`, the growth inhibition was 28% in assay [1] (setting [7]); 98% (active) in assay [1] (setting [8]); 90.5% (active) in assay [1] (at 50.0 µM); 91% (active) in assay [2] (setting [7]); 99% (active) in assay [2] (setting [8]); 92.8% (active) in assay [2] (at 50.0 µM). Besides, the growth inhibition is 50% in assay [3] (setting [7]); 98% (active) in assay [3] (setting [8]); 90% (active) in assay [3] (at 50.0 µM); 42% in assay [4] (setting [7]); 98% (active) in assay [4] (setting [8]); 88.5% (active) in assay [4] (at 50.0 µM). In addition, the growth inhibition was 69% in assay [5] (setting [7]); 98% (active) in assay [5] (setting [8]); 87.1% (active) in assay [5] (at 50.0 µM); 57% in assay [6] (setting [7]); 98% (active) in assay [6] (setting [8]); 92.3% (active) in assay [6] (at 50.0 µM).
On to `CC(C)(C)NC(=S)N/N=C/c1ccccc1O`, for which the growth inhibition in assay [1] (setting [7]) is 48%; in assay [1] (setting [8]), 66%; in assay [1] (at 50.0 µM), 89% (active); in assay [2] (setting [7]) it was 25%; in assay [2] (setting [8]), 73% (active); in assay [2] (at 50.0 µM), 88.8% (active). Further, the growth inhibition in assay [3] (setting [7]) was 40%; in assay [3] (setting [8]), 88% (active); in assay [3] (at 50.0 µM), 92.5% (active); in assay [4] (setting [7]), 24%; in assay [4] (setting [8]) it was 59%; in assay [4] (at 50.0 µM) it was 87.2% (active). The growth inhibition in assay [5] (setting [7]) was 36%; in assay [5] (setting [8]) it was 78% (active); in assay [5] (at 50.0 µM) it was 88.2% (active); in assay [6] (setting [7]), 48%; in assay [6] (setting [8]), 96% (active); in assay [6] (at 50.0 µM), 91% (active).
As for `CN1C(Cl)=NS(=O)(=O)c2ccccc21`, the growth inhibition in assay [1] (setting [7]) is 18%; in assay [1] (setting [8]), 22%; in assay [1] (at 50.0 µM), -23%; in assay [2] (setting [7]), 14%; in assay [2] (setting [8]) it was 19%; in assay [2] (at 50.0 µM), -5.6%. In addition, the growth inhibition in assay [3] (setting [7]) is 9%; in assay [3] (setting [8]), 18%; in assay [3] (at 50.0 µM) it was -12.4%; in assay [4] (setting [7]), 20%; in assay [4] (setting [8]), 20%; in assay [4] (at 50.0 µM), -1.3%. The growth inhibition in assay [5] (setting [7]) is 15%; in assay [5] (setting [8]), 11%; in assay [5] (at 50.0 µM), 6.35%; in assay [6] (setting [7]) it was 15%; in assay [6] (setting [8]), 25%; in assay [6] (at 50.0 µM) it was 8.95%.
Regarding `CC(=O)N1CCCC2=C1CCCCCCCCCC2`, the growth inhibition in assay [1] (setting [7]) was -7%; in assay [1] (setting [8]), 4%; in assay [1] (at 50.0 µM), 49.4%; in assay [2] (setting [7]) it was -6%; in assay [2] (setting [8]), -5%; in assay [2] (at 50.0 µM) it was 27.9%. Moreover, the growth inhibition in assay [3] (setting [7]) was -3%; in assay [3] (setting [8]), 1%; in assay [3] (at 50.0 µM), 70.6% (active); in assay [4] (setting [7]) it was 3%; in assay [4] (setting [8]) it was -9%; in assay [4] (at 50.0 µM), 22.9%. The growth inhibition in assay [5] (setting [7]) was -12%; in assay [5] (setting [8]), -21%; in assay [5] (at 50.0 µM) it was 29.2%; in assay [6] (setting [7]), -6%; in assay [6] (setting [8]) it was -2%; in assay [6] (at 50.0 µM), 13.8%.
Regarding `C=C(C)/C([O-])=N/[N+](C)(C)CC(O)CCCCCCCCCCCC` (stereo not given), the growth inhibition in assay [1] (setting [7]) is 34%; in assay [1] (setting [8]), 98% (active); in assay [1] (at 50.0 µM) it was 91.7% (active); in assay [2] (setting [7]), 32%; in assay [2] (setting [8]), 99% (active); in assay [2] (at 50.0 µM), 91.5% (active). In addition, the growth inhibition in assay [3] (setting [7]) is 60%; in assay [3] (setting [8]), 99% (active); in assay [3] (at 50.0 µM), 92.2% (active); in assay [4] (setting [7]), 57%; in assay [4] (setting [8]) it was 99% (active); in assay [4] (at 50.0 µM), 90.3% (active). For the same compound, the growth inhibition in assay [5] (setting [7]) is 67%; in assay [5] (setting [8]) it was 99% (active); in assay [5] (at 50.0 µM), 91.5% (active); in assay [6] (setting [7]), 31%; in assay [6] (setting [8]) it was 98% (active); in assay [6] (at 50.0 µM), 90.2% (active).
Take `Nc1ccc(C(=O)/C=C/c2ccccc2O)cc1`: the growth inhibition in assay [1] (setting [7]) is -3%; in assay [1] (setting [8]) it was 37%; in assay [1] (at 50.0 µM), -21.9%; in assay [2] (setting [7]), -5%; in assay [2] (setting [8]), 2%; in assay [2] (at 50.0 µM) it was 28.1%. Moreover, the growth inhibition is 15% in assay [3] (setting [7]); -1% in assay [3] (setting [8]); -9% in assay [3] (at 50.0 µM); -19% in assay [4] (setting [7]); -14% in assay [4] (setting [8]); 2.4% in assay [4] (at 50.0 µM). Also, the growth inhibition is -19% in assay [5] (setting [7]); 23% in assay [5] (setting [8]); -15.8% in assay [5] (at 50.0 µM); -6% in assay [6] (setting [7]); -1% in assay [6] (setting [8]); -1.15% in assay [6] (at 50.0 µM).
For `N#CSc1ccc(O)c2ccccc12`, the growth inhibition is 75% (active) in assay [1] (setting [7]); 79% (active) in assay [1] (setting [8]); 90.2% (active) in assay [1] (at 50.0 µM); 64% in assay [2] (setting [7]); 87% (active) in assay [2] (setting [8]); 91% (active) in assay [2] (at 50.0 µM). Besides, the growth inhibition in assay [3] (setting [7]) is 19%; in assay [3] (setting [8]), 98% (active); in assay [3] (at 50.0 µM) it was 91.7% (active); in assay [4] (setting [7]), 45%; in assay [4] (setting [8]), 98% (active); in assay [4] (at 50.0 µM), 91% (active). The growth inhibition in assay [5] (setting [7]) was 42%; in assay [5] (setting [8]) it was 96% (active); in assay [5] (at 50.0 µM), 90.3% (active); in assay [6] (setting [7]), 29%; in assay [6] (setting [8]), 74% (active); in assay [6] (at 50.0 µM) it was 89.5% (active).
Regarding `SCCc1ccccn1`, the growth inhibition was -3% in assay [1] (setting [7]); 20% in assay [1] (setting [8]); 0.4% in assay [1] (at 50.0 µM); -2% in assay [2] (setting [7]); 20% in assay [2] (setting [8]); 42% in assay [2] (at 50.0 µM). Also, the growth inhibition in assay [3] (setting [7]) was 1%; in assay [3] (setting [8]) it was 13%; in assay [3] (at 50.0 µM), 3.65%; in assay [4] (setting [7]), -6%; in assay [4] (setting [8]), 10%; in assay [4] (at 50.0 µM) it was 15.1%. The growth inhibition was -1% in assay [5] (setting [7]); 14% in assay [5] (setting [8]); 32.1% in assay [5] (at 50.0 µM); -1% in assay [6] (setting [7]); 19% in assay [6] (setting [8]); 73.1% (active) in assay [6] (at 50.0 µM).
Take `CCOC(=O)Nc1c(F)cc(F)cc1F`: the growth inhibition in assay [1] (setting [7]) is 0%; in assay [1] (setting [8]), 0%; in assay [1] (at 50.0 µM) it was 8.65%; in assay [2] (setting [7]), -32%; in assay [2] (setting [8]), 1%; in assay [2] (at 50.0 µM), 5.6%. Besides, the growth inhibition in assay [3] (setting [7]) was 1%; in assay [3] (setting [8]), -1%; in assay [3] (at 50.0 µM), -7.55%; in assay [4] (setting [7]) it was -2%; in assay [4] (setting [8]) it was -4%; in assay [4] (at 50.0 µM), 45.2%. Besides, the growth inhibition in assay [5] (setting [7]) was -5%; in assay [5] (setting [8]), -2%; in assay [5] (at 50.0 µM) it was 4.25%; in assay [6] (setting [7]), 2%; in assay [6] (setting [8]) it was 0%; in assay [6] (at 50.0 µM), -0.05%.
